Most compounds without a hit are left out; they make up all but 5.5% or so of the library.
RORg inh = qHTS for inhibitors of ROR gamma transcriptional activity | actives 5.4% (n = 310,000) | Potency, µM (doses to about 53.6 µM), for the others: at the top dose activity change, negative = inhibition, hits mostly inhibitors | Nuclear receptor ROR-gamma (Mus musculus), P51450 | Drosophila S2 Gal4-RORgamma UAS-luciferase reporter, 20 h; note: potency is the fitted concentration of half-maximal effect; % is set by controls: 0 for no effect and ±100 for the full control effect; nearly all actives have a fitted effect of over 60% in size
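Using a luciferase readout, inhibitors were identified by reduced reporter activity in Drosophila cells coexpressing a copper-inducible Gal4–ROR gamma fusion and UAS-driven Photinus luciferase, incubated 20 hr after 700 uM copper sulfate.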
CtBP-E1A blk = qHTS Assay for Inhibitors of the CtBP/E1A Interaction; CtBP / adenovirus E1A interaction (AlphaScreen); AlphaScreen GST-E1A/His-CtBP binding, 1536-well; stronger effect = lower value; activity change, % (no concentration beside the values); actives 0.49% (n = 340,000); AID 651724, 2012; in the data active = activity change below about -65%; inconclusive = mostly about -30% to -63%; note: % is set by controls: 0 for no effect and ±100 for the full control effect
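In 5 uL wells, 23 nL compound meets equimolar GST-E1A and His-CtBP (5X stock 125 nM each) for 2 h, 37 °C. Beads (5X, 50 ug/mL) then 1 h, 37 °C, dark.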
Six1-Eya2 blk = qHTS Assay for Inhibitors of the Six1/Eya2 Interaction | Homeobox protein SIX1 (Homo sapiens) + Protein phosphatase EYA2 (Homo sapiens), … | AlphaScreen GST-Six1/His-Eya2 binding, biochemical; stronger effect = lower value | activity change, % (test concentration not listed) | actives 0.56% (n = 360,000); in the data active = activity change below about -65%; inconclusive = mostly about -30% to -63%; note: % is set by controls: 0 for no effect and ±100 for the full control effect
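Homogeneous AlphaScreen proximity assay pairing GST-Six1 with His-tagged Eya2 (added as 5X mix: 250 nM and 500 nM) in 50 mM Tris pH 8.0, 300 mM NaCl, 1 mM TCEP. Glutathione donor and nickel acceptor beads; 1 h, 37 °C, dark.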
MBNL1 CUG block = qHTS Assay for Inhibitors of MBNL1-poly(CUG) RNA binding | Muscleblind-like protein 1 (Homo sapiens), Q9NR56 | TR-FRET MBNL1-His/biotin-(CUG)12 binding, 665/545 ratio | Potency, µM (doses to about 57.5 µM), for inactives: at the top dose activity change, negative = inhibition, hits mostly inhibitors | actives 0.036% (n = 280,000) | AID 2675, 2010; active = well fitted inhibition curve with a large enough effect in the signal ratio, with a control signal flat, not every such curve was filed as active; inconclusive = small, poorly fitted or top-dose-only effect, or effect the other way, or a change in a side signal; inactive = no such curve, though single readings can be large or run the other way; the % refers to the signal ratio; note: potency is the fitted concentration of half-maximal effect; % is set by controls: 0 for no effect and ±100 for the full control effect
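Inhibition of protein-RNA binding appears as loss of TR-FRET between terbium anti-His antibody on MBNL1-His and streptavidin-XL665 on biotin-(CUG)12. Activity is normalized to buffer-only and uninhibited-complex controls.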
Gal4-VP16 FLuc = VP16 counterscreen qHTS for inhibitors of ROR gamma transcriptional activity | Drosophila S2 Gal4-VP16 UAS-luciferase, luminescence, 20 h | Potency, µM (titrated, usually from 53.6 µM), for the others: at the highest dose activity, negative = inhibition, hits mostly inhibitors | actives 3.5% (n = 310,000) | AID 2546, 2010;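 note: Gal4-VP16 expression switched on by copper sulfate through the metallothionein promoter; potency is the fitted concentration of half-maximal effect; % is set by controls: 0 for no effect and ±100 for the full control effect; nearly all actives have a fitted effect of over 50% in size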
CBFb-RUNX1 inh = qHTS Assay for Compounds Blocking the Interaction Between CBF-beta and RUNX1 for the Treatment of Acute Myeloid Leukemia; Runt-related transcription factor 1 (Homo sapiens) + Core-binding factor subunit beta …; AlphaScreen CBFb-His/RUNX1-biotin binding, biochemical; Potency, µM (highest dose often 59.8 µM), inactives show at the top dose activity, negative = inhibition, actives largely listed as inhibitors; 230,000 tested, under 10 active; AID 1477, 2009; note: % of control where 0% means no effect
Target sequence (Q01196 whole entry, looked up): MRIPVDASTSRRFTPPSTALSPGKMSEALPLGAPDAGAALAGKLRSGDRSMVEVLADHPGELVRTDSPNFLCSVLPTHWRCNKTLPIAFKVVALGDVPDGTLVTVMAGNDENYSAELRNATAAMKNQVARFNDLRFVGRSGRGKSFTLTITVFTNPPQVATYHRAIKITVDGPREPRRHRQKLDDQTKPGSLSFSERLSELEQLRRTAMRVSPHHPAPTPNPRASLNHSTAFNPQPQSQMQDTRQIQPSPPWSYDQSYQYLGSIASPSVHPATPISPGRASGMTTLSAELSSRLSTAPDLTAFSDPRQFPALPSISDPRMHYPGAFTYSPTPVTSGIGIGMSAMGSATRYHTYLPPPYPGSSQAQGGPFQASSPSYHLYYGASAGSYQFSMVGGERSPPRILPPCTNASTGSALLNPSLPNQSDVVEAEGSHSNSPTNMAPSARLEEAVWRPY
Target sequence (Q13951 whole entry, looked up): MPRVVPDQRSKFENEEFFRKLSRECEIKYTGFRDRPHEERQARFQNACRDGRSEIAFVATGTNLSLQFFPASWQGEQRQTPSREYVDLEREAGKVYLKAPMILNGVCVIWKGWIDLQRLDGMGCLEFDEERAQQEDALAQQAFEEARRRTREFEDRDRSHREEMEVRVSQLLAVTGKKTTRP
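Proteins preincubated together for 20 min at RT before compound addition; 15 min later, nickel and streptavidin beads were added and left 90 min prior to AlphaScreen measurement.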
* = called active by the depositor; [ ] = another dose, or the depositor's remark. Unless noted, calls come from the whole dose curve; as a rule, active = well fitted curve in the direction sought with a large enough effect; inconclusive = small, poorly fitted or top-dose-only effect, or another doubt; inactive = no such curve, though single readings can be large; an effect the other way counts as inactive or inconclusive.

Cc1ccc(Sc2ncccc2C(=O)NCC(c2ccc(F)cc2)N2CCOCC2)c(C)c1 (centres undefined) was read as CtBP-E1A blk -15 and Six1-Eya2 blk 3.
Screening O=C(NCCC(=O)N1CCCCC1)c1ccccc1Cl returned RORg inh 1%, CtBP-E1A blk 1, Six1-Eya2 blk 1, MBNL1 CUG block 0% and Gal4-VP16 FLuc 3%.
Screening COc1cccc(NC(=O)N(C)C[C@@H]2OCc3cnnn3CCCC(=O)N([C@@H](C)CO)C[C@H]2C)c1 returned CtBP-E1A blk 1 and Six1-Eya2 blk 2.
Screening Cc1ccc2c(c1)c1c(c(=O)n(-c3ccccc3C)c(=O)n1CC(=O)NCC1CCCO1)n2C (centres undefined) returned RORg inh 1%, Six1-Eya2 blk -6, MBNL1 CUG block inconclusive and Gal4-VP16 FLuc -3%.
Screening CCOc1ccc(/C=C/C(=O)c2cccs2)cc1 returned RORg inh 22µM*, Gal4-VP16 FLuc -21% and CBFb-RUNX1 inh -6%[21.7 µM].
COc1cccc(NC(=O)C(C)C)c1 was read as CtBP-E1A blk 5 and Six1-Eya2 blk -4.
For S=c1[nH]nc(C2CCCCC2)n1/N=C/c1ccccc1 the results were RORg inh 8.9µM*, CtBP-E1A blk -8, Six1-Eya2 blk -1, MBNL1 CUG block -5% and Gal4-VP16 FLuc inconclusive.
`O=C1OCCC1Sc1nc2ccccc2c(=O)n1Cc1ccc(F)cc1` (centres undefined) gave RORg inh 4µM*, CtBP-E1A blk 6, Six1-Eya2 blk -1, MBNL1 CUG block -10%, Gal4-VP16 FLuc 8.9µM* and CBFb-RUNX1 inh -5%.
Screening C/C(Cn1nnc([N+](=O)[O-])n1)=N\NC(=O)c1ccc(O)cc1O returned RORg inh 0.5µM*, CtBP-E1A blk -20, Six1-Eya2 blk -15, MBNL1 CUG block inconclusive, Gal4-VP16 FLuc 2.8µM* and CBFb-RUNX1 inh 2%.
O=C(NC(=S)Nc1cccc(C(F)(F)F)c1)c1ccc2nonc2c1 was read as RORg inh 3.2µM*, CtBP-E1A blk -20, Six1-Eya2 blk -19, Gal4-VP16 FLuc 10µM* and CBFb-RUNX1 inh -9%.
For O=C(CN1C(=O)C2CC=CCC2C1=O)Nc1nc2ccccc2s1 (centres undefined) the results were RORg inh inconclusive, CtBP-E1A blk -11, Six1-Eya2 blk 0, MBNL1 CUG block -5%, Gal4-VP16 FLuc -3% and CBFb-RUNX1 inh 1%.
`Cc1cc(C)n(-c2ccc(C(=O)Nc3ccc(C)c(S(=O)(=O)N4CCOCC4)c3)cc2)n1` gave RORg inh inconclusive, CtBP-E1A blk -76*, Six1-Eya2 blk -73*, MBNL1 CUG block 10%, Gal4-VP16 FLuc -1% and CBFb-RUNX1 inh 11%.
For CCCn1c(C2CCCN2c2nc(-c3ccc(C)cc3)cs2)nc2ccccc21 (centres undefined) the results were RORg inh 3.5µM*, CtBP-E1A blk -23, Six1-Eya2 blk -7, MBNL1 CUG block 16% and Gal4-VP16 FLuc inconclusive.
For Oc1cccc(C=Nc2cccc3ccccc23)c1O the results were RORg inh 11µM*, CtBP-E1A blk -12, Six1-Eya2 blk inconclusive, MBNL1 CUG block 30% and Gal4-VP16 FLuc 13µM*.
COc1ccccc1/C=C/C=N/n1c(-c2n[nH]c3c2CCC3)n[nH]c1=S was read as RORg inh -30%, Six1-Eya2 blk -9, Gal4-VP16 FLuc 0% and CBFb-RUNX1 inh -9%.
For Oc1cccc2ccc[n+](CC(O)Cn3c4ccccc4c4ccccc43)c12 (centres undefined) the results were RORg inh -73%, CtBP-E1A blk 2, Six1-Eya2 blk -10, MBNL1 CUG block 51%, Gal4-VP16 FLuc 22µM* and CBFb-RUNX1 inh -1%.
`O=C(CCSCc1ccc(Cl)cc1)NCc1cccs1` gave RORg inh -2%, CtBP-E1A blk -5, Six1-Eya2 blk -12, MBNL1 CUG block -2%, Gal4-VP16 FLuc -2% and CBFb-RUNX1 inh -1%.
Screening Nc1nc2c(c(=O)[nH]1)N=C(CNc1ccc(C(=O)NC(CCC(=O)O)C(=O)O)cc1)CN2 (centres undefined) returned RORg inh 2%, Gal4-VP16 FLuc -1% and CBFb-RUNX1 inh 24%[21.7 µM].
O=C1c2cccc(Cl)c2C(=O)c2c1cccc2N1CCCC1 was read as CtBP-E1A blk -90* and Six1-Eya2 blk -91*.
For Cc1ccn2cc(-c3cccc(NC(=O)C(C)C)c3)nc2c1 the results were RORg inh 4µM*, CtBP-E1A blk -6, Six1-Eya2 blk 4, MBNL1 CUG block 2%, Gal4-VP16 FLuc inconclusive and CBFb-RUNX1 inh 1%.
Screening CC1CCCN(S(=O)(=O)c2ccc3c(c2)c(=O)nc2ccc(Cl)cn23)C1 (centres undefined) returned RORg inh -1%, CtBP-E1A blk 3, Six1-Eya2 blk 4, MBNL1 CUG block 3% and Gal4-VP16 FLuc -15%.
Screening OC[C@H]1O[C@@H](n2cnc3cncnc32)[C@H](O)[C@@H]1O returned RORg inh 7.1µM*, Gal4-VP16 FLuc 3.2µM* and CBFb-RUNX1 inh -1%.
For O=C(c1ccccc1)C(CCC(CN1CCOCC1)C(=O)c1ccccc1)CN1CCOCC1 (centres undefined) the results were RORg inh inconclusive, CtBP-E1A blk 1, Six1-Eya2 blk -5, MBNL1 CUG block 0%, Gal4-VP16 FLuc 7.9µM* and CBFb-RUNX1 inh 3%.
COc1cccc2c1OCC(C(=O)O)C2 (centres undefined) was read as RORg inh 1%, CtBP-E1A blk 3, Six1-Eya2 blk 7, MBNL1 CUG block -5%, Gal4-VP16 FLuc 7% and CBFb-RUNX1 inh 0%.
Screening O=[N+]([O-])c1cccc(C2=NC(c3ccccc3)CO2)c1 (centres undefined) returned RORg inh -1%, CtBP-E1A blk -19, Six1-Eya2 blk 5, MBNL1 CUG block inconclusive, Gal4-VP16 FLuc -12% and CBFb-RUNX1 inh 3%.
For Cn1c(=O)c(C(=O)NNC(=O)c2ccccc2F)c(O)c2ccccc21 the results were RORg inh 18µM*, CtBP-E1A blk 9, Six1-Eya2 blk 4, MBNL1 CUG block 2% and Gal4-VP16 FLuc inconclusive.
For O=C(CNCc1ccccc1)Nc1ccc(Cl)cc1 the results were RORg inh 1%, Six1-Eya2 blk 1, MBNL1 CUG block 4% and Gal4-VP16 FLuc inconclusive.
`COc1ccc(Cl)cc1NC(=O)C/C(C)=N/NC(=O)c1ccc(O)cc1` gave RORg inh 8.9µM*, CtBP-E1A blk -1, Six1-Eya2 blk -20, MBNL1 CUG block -9% and Gal4-VP16 FLuc inconclusive.

Bioassay records as filed in PubChem.
